Measured values: PubChem BioAssay (NCI)
The panel holds about 83,000 compounds, 20% with a hit somewhere; the sample as a whole holds those more often.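 The test compound was applied at a single concentration to cells in 96-well plates for 48 hours, and percent growth was recorded.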 Calls of active or inactive are those of the source. How the source made its calls: active means growth percent below 10; inactive means the rest.

Legend:
Assay in all cases: NCI-60 one-dose screen, 48 h (100 = growth as untreated, 0 = no growth, -100 = all killed)
Settings in all cases: 10 µM unless noted
[1] = system: NCI-H23 lung
[2] = system: NCI-H226 lung
[3] = system: NCI-H322M lung
[4] = system: HOP-62 NSCLC
[5] = system: HOP-92 NSCLC
[6] = system: NCI-H522 lung
[7] = system: A549/ATCC NSCLC
[8] = system: 786-0 renal
[9] = system: COLO 205 colon
[10] = system: DU-145 prostate
[11] = system: K-562 leukemia
[12] = system: MALME-3M melanoma
[13] = system: MDA-MB-231 breast
[14] = system: RXF 393 renal
[15] = system: SF-268 CNS
[16] = system: SF-295 CNS
[17] = system: SF-539 CNS
[18] = system: UACC-257 melanoma
[19] = system: M14 melanoma
[20] = system: NCI-H460 lung

Measured: growth

Fc1ccc2[nH]cc(-c3nc(-c4c[nH]c5c(Cl)nccc45)cs3)c2c1
active: [8] -19.4% | [18] -38.3% | [19] -5.3%
inactive: [1] 60.4% | [2] 40% | [3] 76.7% | [4] 57.1% | [5] 36.4% | [6] 16.7% | [7] 22.5% | [9] 25.2% | [10] 32% | [11] 11.8% | [12] 74.3% | [13] 13.7% | [14] 16.3% | [15] 67.2% | [16] 18.1% | [17] 41.1%

COc1ccc(/C=C(\C(=O)NCc2cccnc2)S(=O)(=O)c2ccccc2)cc1OC
active: [6] -4.24% | [10] 5.77% | [11] 8.68%
inactive: [1] 37.1% | [2] 74.6% | [3] 41.3% | [4] 50.7% | [20] 14.7% | [5] 43.5% | [8] 20.8% | [9] 30.2% | [12] 48% | [13] 22.8% | [14] 15.5% | [15] 29.1% | [16] 57.8% | [17] 15.3% | [18] 44.7% | [19] 28.8%

N=C(N)c1ccc(OCCSCCOc2ccc(C(=N)N)cc2)cc1
active: [16] -33.5%
inactive: [1] 36.2% | [2] 58.8% | [3] 78.3% | [4] 72.5% | [5] 79.2% | [6] 48.5% | [7] 57.4% | [8] 80.2% | [9] 79.5% | [10] 71.7% | [11] 54.3% | [12] 52.2% | [13] 82.1% | [14] 105% | [15] 74.2% | [17] 76.5% | [18] 76.2% | [19] 75.3%

C=C[C@@]1(C)CC(=O)[C@@H](C(C)(C)c2cn(C)c3ccc(Br)cc23)C[C@@H]1O[Si](C)(C)C(C)(C)C
inactive: [1] 98.3% | [2] 83.9% | [3] 101% | [4] 111% | [5] 83.6% | [6] 94.4% | [7] 102% | [8] 97.4% | [9] 104% | [10] 95.4% | [11] 104% | [12] 92.2% | [13] 96.6% | [14] 108% | [15] 96.5% | [16] 103% | [17] 97.3% | [18] 103% | [19] 91.7%

O=C1O[C@@H](c2ccccc2Cl)[C@@H]2c3cc4c(cc3CCN12)OCO4
inactive: [1] 103% | [2] 93.7% | [3] 89.3% | [4] 96.2% | [5] 92.5% | [6] 81.9% | [7] 86.3% | [8] 97.9% | [9] 110% | [10] 105% | [11] 87.5% | [12] 101% | [13] 97.2% | [14] 111% | [15] 93.2% | [16] 102% | [17] 107% | [18] 90.7% | [19] 105%

O=C(Nc1ccc(Oc2cccc(Cl)c2)c(Cl)c1)c1cccnn1
inactive: [1] 84.1% | [2] 78.8% | [3] 93.9% | [4] 101% | [5] 84.4% | [6] 73.6% | [7] 75.3% | [8] 77.4% | [9] 106% | [10] 86.3% | [11] 77% | [12] 104% | [13] 95.5% | [14] 90.3% | [15] 83.9% | [16] 82.2% | [17] 95.3% | [18] 104% | [19] 92.8%

CC(C)n1c2ccc(Br)cc2c2c3c(c4c5ccccc5ccc4c21)C(=O)NC3=O
inactive: [1] 93.7% | [2] 95.5% | [3] 70.9% | [4] 94.6% | [20] 89.9% | [5] 117% | [6] 71.9% | [8] 101% | [9] 101% | [10] 84.2% | [11] 76.4% | [12] 105% | [13] 110% | [14] 98.5% | [15] 88.7% | [16] 101% | [17] 91.5% | [18] 113% | [19] 92.7%

COC(=O)/C=C1/SC(=NCc2ccccc2)N(CCc2c[nH]c3ccccc23)C1=O
inactive: [1] 87.2% | [2] 109% | [3] 98.9% | [4] 102% | [5] 74.6% | [6] 77.1% | [7] 93.1% | [8] 89.4% | [9] 98.7% | [10] 72.5% | [11] 48.5% | [12] 108% | [13] 91% | [14] 81.9% | [15] 90.3% | [16] 89.9% | [17] 105% | [18] 81.6% | [19] 80.5%

CCOc1ncc([N+](=O)[O-])c(OCC)n1
inactive: [1] 106% | [2] 107% | [3] 123% | [4] 104% | [5] 82.2% | [6] 99.9% | [7] 98.9% | [8] 108% | [9] 112% | [10] 123% | [11] 103% | [12] 129% | [13] 97.1% | [14] 122% | [15] 118% | [16] 116% | [17] 102% | [18] 102% | [19] 112%

CCOC(=O)NC(=S)n1oc(=O)c2ccccc21
inactive: [1] 97.7% | [2] 102% | [3] 98.8% | [4] 99.4% | [5] 86.2% | [6] 99.3% | [7] 103% | [8] 111% | [9] 103% | [10] 106% | [11] 112% | [12] 95.4% | [13] 96.8% | [14] 111% | [15] 96.1% | [16] 103% | [17] 95.6% | [18] 105% | [19] 104%

O=C(Nc1ncc(Cc2ccccc2)s1)c1sc2ccccc2c1Cl
inactive: [1] 40.8% | [2] 65% | [3] 43.4% | [4] 25% | [5] 76.7% | [8] 43.2% | [10] 17% | [11] 12.1% | [12] 51% | [13] 55.5% | [15] 52.1% | [16] 17.7% | [18] 54.6% | [19] 11.1%
active: [20] 8.39% | [6] -2.01% | [14] -5.07% | [17] -1.43%

CC1=C2CC/C(C)=C/CC[C@]3(C)O[C@H]3CC/C(C)=C/[C@H]2OC1
inactive: [1] 97.3% | [2] 109% | [3] 101% | [4] 107% | [20] 107% | [5] 94.6% | [6] 87% | [8] 92% | [9] 104% | [10] 110% | [11] 87.5% | [12] 112% | [13] 96.5% | [14] 126% | [15] 105% | [16] 91% | [17] 95.1% | [18] 98.3% | [19] 103%

ClC(Cl)c1nc(-c2ccccc2)n2nc(-c3ccccc3)cc2n1
inactive: [2] 86.9% | [6] 29.9% | [8] 42.9% | [11] 31.2% | [12] 55.9% | [15] 11.9% | [18] 33.9% | [19] 32.3%
active: [1] -17.6% | [3] -41.7% | [4] -3.61% | [5] 3.98% | [7] -16.2% | [9] -40.3% | [10] -12% | [13] 2.2% | [14] -68% | [16] -13.1% | [17] 0.564%

Cc1cccc(N2C(=O)/C(=C/C(Cl)=C/c3ccc([N+](=O)[O-])cc3)SC2=S)c1C
active: [2] -38.1% | [5] -28.1% | [6] -29.3% | [8] 1.63% | [9] -31.9% | [11] 3.9% | [12] -8.54% | [13] -6.22% | [14] -33.6% | [17] -3.16%
inactive: [1] 10.4% | [3] 82.2% | [4] 17.2% | [7] 22.6% | [10] 27.3% | [15] 40.5% | [16] 22.3% | [18] 14.3% | [19] 22.5%

CCOC(=O)c1[nH]cc2c1CCc1sc(Nc3ccccn3)nc1-2
inactive: [1] 66.7% | [2] 57.2% | [4] 92.3% | [20] 85.9% | [5] 56.3% | [6] 66.2% | [8] 98.7% | [9] 93.7% | [10] 74.4% | [11] 59.5% | [12] 108% | [13] 82.3% | [14] 86.2% | [15] 89.4% | [16] 86.5% | [17] 101% | [18] 73.8% | [19] 86.3%

COc1ccc(C/C(C)=C(\c2ccc(O)cc2)c2ccc(OCCN3CCCCC3)cc2)cc1
inactive: [1] 90.1% | [2] 103% | [4] 95.6% | [20] 72.6% | [5] 72.3% | [6] 87.7% | [8] 76.8% | [9] 89.4% | [10] 90.8% | [11] 22.8% | [12] 87.6% | [13] 104% | [14] 79.9% | [15] 81.7% | [16] 98.8% | [17] 83% | [18] 110% | [19] 40.4%
